# Measured values reported in PMC7862700, “An all-to-all approach to the identification of sequence-specific readers for epigenetic DNA modifications on cytosine”.
# How the values were obtained:
# Assay in all cases: DAPPL (digital affinity profiling via proximity ligation, sequencing); 10 mM Tris-HCl pH 7.5, 50 mM NaCl, 1 mM DTT, 4% glycerol, room temperature, 30 min; GST-TFs on glutathione beads, 16-mer random dsDNA library, 0.1% formaldehyde crosslink after washing; high values mean tight binding
# Conditions in all cases: protein: recombinant; tags: N-terminal GST; dsDNA, one strand shown
# [1] = target: ETV1 (Homo sapiens, UniProt P50549 1-477)
# Summary of the method: (§1)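 Each value of binding signal is a hexamer's read frequency for a factor divided by the same hexamer's frequency in the tag-only sample. Barcoded, bead-captured GST fusions of human transcription factors made in yeast were pooled with that sample and incubated with 200 nmole of a random double-stranded 16-mer DNA library in Tris/NaCl/DTT/glycerol buffer at room temperature for 30 min. Washing, 0.1% formaldehyde crosslinking, proximity ligation, PCR and Illumina NextSeq500 sequencing followed.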
# [2] = target: T1, ERF (Homo sapiens, UniProt P50548 1-548)
# T1 sequence: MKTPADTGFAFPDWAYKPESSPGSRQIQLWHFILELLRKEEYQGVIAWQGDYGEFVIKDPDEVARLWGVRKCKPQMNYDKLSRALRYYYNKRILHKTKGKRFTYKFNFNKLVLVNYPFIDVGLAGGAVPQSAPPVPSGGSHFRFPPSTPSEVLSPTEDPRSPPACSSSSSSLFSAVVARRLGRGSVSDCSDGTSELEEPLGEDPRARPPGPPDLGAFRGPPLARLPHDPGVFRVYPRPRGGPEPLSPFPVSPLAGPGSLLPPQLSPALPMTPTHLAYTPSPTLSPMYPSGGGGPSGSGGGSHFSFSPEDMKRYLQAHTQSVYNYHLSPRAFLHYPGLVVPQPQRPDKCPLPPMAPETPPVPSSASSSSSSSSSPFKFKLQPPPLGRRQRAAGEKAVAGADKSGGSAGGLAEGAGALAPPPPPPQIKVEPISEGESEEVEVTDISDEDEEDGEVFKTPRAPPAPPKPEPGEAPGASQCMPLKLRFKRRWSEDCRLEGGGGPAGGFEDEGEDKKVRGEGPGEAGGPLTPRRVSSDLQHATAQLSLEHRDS
# Summary of the method: as §1
# [3] = target: T2, ETV3L (Homo sapiens, UniProt Q6ZN32 1-361)
# T2 sequence: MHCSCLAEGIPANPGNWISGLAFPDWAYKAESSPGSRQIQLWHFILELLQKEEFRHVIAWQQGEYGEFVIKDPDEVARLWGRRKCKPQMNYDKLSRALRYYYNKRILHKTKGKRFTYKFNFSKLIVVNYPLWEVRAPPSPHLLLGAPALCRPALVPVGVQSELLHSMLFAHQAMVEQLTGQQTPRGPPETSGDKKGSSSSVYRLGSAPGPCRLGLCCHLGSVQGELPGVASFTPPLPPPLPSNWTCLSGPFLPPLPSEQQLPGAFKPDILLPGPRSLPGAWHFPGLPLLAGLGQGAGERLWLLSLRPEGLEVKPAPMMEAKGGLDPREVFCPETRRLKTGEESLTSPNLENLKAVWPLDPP
# Summary of the method: as §1
# [4] = target: T3, ETS2 (Homo sapiens, UniProt P15036 1-469)
# T3 sequence: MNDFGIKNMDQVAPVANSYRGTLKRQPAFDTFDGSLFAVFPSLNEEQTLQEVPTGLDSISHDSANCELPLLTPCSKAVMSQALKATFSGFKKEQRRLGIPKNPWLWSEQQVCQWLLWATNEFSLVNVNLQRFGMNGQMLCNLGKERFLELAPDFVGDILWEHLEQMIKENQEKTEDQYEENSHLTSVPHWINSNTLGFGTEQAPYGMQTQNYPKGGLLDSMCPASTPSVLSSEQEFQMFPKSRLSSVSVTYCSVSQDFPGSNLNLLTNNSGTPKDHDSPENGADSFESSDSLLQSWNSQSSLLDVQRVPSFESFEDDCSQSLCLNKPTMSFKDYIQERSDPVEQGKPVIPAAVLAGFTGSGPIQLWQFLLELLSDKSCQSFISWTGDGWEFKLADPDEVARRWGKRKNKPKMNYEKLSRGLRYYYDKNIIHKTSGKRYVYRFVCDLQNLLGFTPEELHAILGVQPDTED
# Summary of the method: as §1
# [5] = target: T4, SPDEF (Homo sapiens, UniProt O95238 1-335)
# T4 sequence: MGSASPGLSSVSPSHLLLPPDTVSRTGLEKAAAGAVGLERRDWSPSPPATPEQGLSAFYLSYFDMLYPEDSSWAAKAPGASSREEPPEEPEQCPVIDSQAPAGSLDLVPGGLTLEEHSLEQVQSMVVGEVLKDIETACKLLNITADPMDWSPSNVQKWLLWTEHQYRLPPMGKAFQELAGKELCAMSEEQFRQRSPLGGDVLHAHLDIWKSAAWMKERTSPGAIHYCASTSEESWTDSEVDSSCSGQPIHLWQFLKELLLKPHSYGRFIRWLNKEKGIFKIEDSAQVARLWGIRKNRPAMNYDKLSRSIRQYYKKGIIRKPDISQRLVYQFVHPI
# Summary of the method: as §1
# [6] = target: T5, ETV7 (Homo sapiens, UniProt Q9Y603 1-341)
# T5 sequence: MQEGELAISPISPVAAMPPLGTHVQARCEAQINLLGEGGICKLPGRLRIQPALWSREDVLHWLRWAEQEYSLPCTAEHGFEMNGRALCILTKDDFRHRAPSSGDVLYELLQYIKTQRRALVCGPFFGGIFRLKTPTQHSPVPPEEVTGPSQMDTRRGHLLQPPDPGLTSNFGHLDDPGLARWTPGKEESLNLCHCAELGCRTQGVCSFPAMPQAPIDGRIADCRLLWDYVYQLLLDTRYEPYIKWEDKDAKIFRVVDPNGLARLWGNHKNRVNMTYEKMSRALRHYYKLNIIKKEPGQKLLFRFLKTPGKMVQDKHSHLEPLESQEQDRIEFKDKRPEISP
# Summary of the method: as §1
# [7] = target: T6, ELF5 (Homo sapiens, UniProt Q9UKW6-2 1-255)
# T6 sequence: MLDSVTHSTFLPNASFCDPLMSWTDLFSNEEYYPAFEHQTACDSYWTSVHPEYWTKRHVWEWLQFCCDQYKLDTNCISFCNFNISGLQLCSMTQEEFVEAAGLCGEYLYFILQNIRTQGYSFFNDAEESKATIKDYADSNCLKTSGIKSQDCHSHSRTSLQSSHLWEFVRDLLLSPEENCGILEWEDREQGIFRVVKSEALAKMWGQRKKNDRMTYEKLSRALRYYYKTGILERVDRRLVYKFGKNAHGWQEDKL
# Summary of the method: as §1
# [8] = target: T7, ETV3 (Homo sapiens, UniProt P41162-2 1-143)
# T7 sequence: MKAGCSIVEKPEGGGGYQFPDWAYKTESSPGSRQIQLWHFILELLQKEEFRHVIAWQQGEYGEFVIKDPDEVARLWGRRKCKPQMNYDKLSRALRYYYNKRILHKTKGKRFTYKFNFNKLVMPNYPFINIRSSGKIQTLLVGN
# Summary of the method: as §1
# [9] = target: ETV6 (Homo sapiens, UniProt P41212 1-452)
# Summary of the method: as §1
# Sequence of ETV6 (P41212 whole entry): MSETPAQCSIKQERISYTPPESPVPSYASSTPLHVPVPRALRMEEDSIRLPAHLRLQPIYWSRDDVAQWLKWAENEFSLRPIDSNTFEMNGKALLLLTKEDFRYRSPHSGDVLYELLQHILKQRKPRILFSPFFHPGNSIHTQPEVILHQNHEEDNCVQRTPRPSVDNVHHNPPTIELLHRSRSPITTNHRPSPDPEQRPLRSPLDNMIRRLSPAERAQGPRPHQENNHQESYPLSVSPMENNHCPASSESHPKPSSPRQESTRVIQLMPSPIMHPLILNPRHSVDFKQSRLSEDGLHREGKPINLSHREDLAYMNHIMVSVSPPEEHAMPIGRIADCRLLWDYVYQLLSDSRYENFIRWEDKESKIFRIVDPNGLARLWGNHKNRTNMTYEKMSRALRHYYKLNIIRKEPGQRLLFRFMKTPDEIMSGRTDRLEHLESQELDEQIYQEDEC
# Sequence of ETV1 (P50549 whole entry, the tested form may be a part): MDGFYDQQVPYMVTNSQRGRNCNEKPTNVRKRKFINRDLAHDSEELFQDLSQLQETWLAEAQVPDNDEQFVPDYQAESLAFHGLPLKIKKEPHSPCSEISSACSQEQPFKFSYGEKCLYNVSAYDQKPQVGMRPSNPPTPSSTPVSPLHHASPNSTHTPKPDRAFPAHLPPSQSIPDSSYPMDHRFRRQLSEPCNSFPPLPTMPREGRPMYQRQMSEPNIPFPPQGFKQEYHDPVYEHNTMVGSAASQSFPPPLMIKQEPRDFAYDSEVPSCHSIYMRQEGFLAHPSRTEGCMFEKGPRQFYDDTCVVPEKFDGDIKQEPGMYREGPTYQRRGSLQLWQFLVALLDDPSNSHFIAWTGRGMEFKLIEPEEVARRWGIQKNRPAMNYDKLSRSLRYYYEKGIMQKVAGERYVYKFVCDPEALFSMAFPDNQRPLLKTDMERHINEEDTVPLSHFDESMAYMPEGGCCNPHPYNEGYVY
sequence,measurement,setting,value
AAGATG,binding signal,[1],"1.12 fold enrichment (6-mer frequency, TF over GST control)"
same,binding signal,[2],"1.18 fold enrichment (6-mer frequency, TF over GST control)"
same,binding signal,[3],"1.12 fold enrichment (6-mer frequency, TF over GST control)"
same,binding signal,[4],"1.16 fold enrichment (6-mer frequency, TF over GST control)"
same,binding signal,[5],"1.1 fold enrichment (6-mer frequency, TF over GST control)"
same,binding signal,[6],"1.12 fold enrichment (6-mer frequency, TF over GST control)"
same,binding signal,[7],"1.14 fold enrichment (6-mer frequency, TF over GST control)"
same,binding signal,[8],"1.09 fold enrichment (6-mer frequency, TF over GST control)"
same,binding signal,[9],"1.2 fold enrichment (6-mer frequency, TF over GST control)"
